A selection: hits, their analogues and other compounds. The true share with any hit is near 10%.
PLK1 PBD block = PLK1 (human) polo-box domain binding inhibition; P53350; Plk1 PBD binding of FITC phosphopeptide, fluorescence polarization; Potency, µM, most hits filed as inhibitors; 360,000 tested, 2.8% active; AID 720504; note: series mostly up to about 57 µM; nearly all actives have a fitted effect of over 65% in size
Mm-Cpn inhibitor = blocks the Methanococcus maripaludis chaperonin Mm-Cpn; purified Mm-Cpn ATPase, ADP Transcreener TR-FRET; AID 504842; Potency, µM (doses to about 76.9 µM), actives largely listed as inhibitors; 330,000 tested, 0.031% active; note: nearly all actives have a fitted effect of over 80% in size
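Quantitative HTS used 25 nM Mm-CPN and 10 uM ATP in magnesium/KCl Tris buffer, pH 7.4, with 1 mM DTT. Hydrolysis ran 30 min at 37°C; ADP was read by HTRF.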
G9a block = G9a (human) methyltransferase inhibition | Q96KQ7 | G9a H3K9 monomethylation, AlphaScreen, 2 h | Potency, µM (series often up to 102 µM), hits mostly inhibitors | 350,000 tested, 8.8% active | AID 504332; note: nearly all actives have a fitted effect of over 75% in size
Target sequence (Q96KQ7 913-1193 limits assumed): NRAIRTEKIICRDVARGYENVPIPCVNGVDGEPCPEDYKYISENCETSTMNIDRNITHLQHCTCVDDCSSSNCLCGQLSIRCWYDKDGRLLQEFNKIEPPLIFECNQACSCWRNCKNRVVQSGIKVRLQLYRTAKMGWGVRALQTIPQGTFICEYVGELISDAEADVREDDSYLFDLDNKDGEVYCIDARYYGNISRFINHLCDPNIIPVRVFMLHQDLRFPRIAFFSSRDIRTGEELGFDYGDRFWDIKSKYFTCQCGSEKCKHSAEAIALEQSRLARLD
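G9a (20 nM) preincubated 15 min RT with compounds, then 500 nM biotinylated H3K9 peptide and 20 uM SAM added; 2 h RT reaction. Monomethyl-H3K9 product detected by AlphaScreen with anti-H3K9me1 antibody, streptavidin donor and anti-rabbit IgG acceptor beads.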
Sfp PPTase inh = blocks B. subtilis Sfp PPTase activity; Biochemical Sfp PPTase activity, qHTS; Potency, µM, usual class: inhibitors; 310,000 tested, 3.5% active; AID 1490;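 note: the enzyme is Sfp with the accession as filed and its product quenches rhodamine fluorescence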
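Step 1, compound plus 15 nM Sfp-PPTase, 15 min, room temperature. Step 2, add rhodamine-CoA (5 uM) and BHQ-2-YbbR (12.5 uM). Step 3, read 525/598 nm fluorescence at 0 and 30 min.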
CCT modulator = changes cytosolic chaperonin activity | purified chaperonin ATPase assay, HTRF ADP detection, 30 min | activity change, % (concentration not given with the values), hits read low | 360,000 tested, 0.3% active; in the data active = activity change below about -30%
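ATPase activity: ADP formed was measured by HTRF Transcreener (665/615 nm ratio) after 30 min at 37 deg C with 10 uM ATP. Compounds screened at one 76 uM concentration against 40 or 20 nM TRiC in Tris pH 7.4/KCl/MgCl2/DTT buffer.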
VDR inh = inhibitors of human vitamin D receptor; P11473; VDR-SRC2-3 peptide fluorescence polarization, 2 h; Potency, µM, hits mostly inhibitors; 400,000 tested, 0.93% active; AID 504847
Target sequence (P11473 whole entry, looked up): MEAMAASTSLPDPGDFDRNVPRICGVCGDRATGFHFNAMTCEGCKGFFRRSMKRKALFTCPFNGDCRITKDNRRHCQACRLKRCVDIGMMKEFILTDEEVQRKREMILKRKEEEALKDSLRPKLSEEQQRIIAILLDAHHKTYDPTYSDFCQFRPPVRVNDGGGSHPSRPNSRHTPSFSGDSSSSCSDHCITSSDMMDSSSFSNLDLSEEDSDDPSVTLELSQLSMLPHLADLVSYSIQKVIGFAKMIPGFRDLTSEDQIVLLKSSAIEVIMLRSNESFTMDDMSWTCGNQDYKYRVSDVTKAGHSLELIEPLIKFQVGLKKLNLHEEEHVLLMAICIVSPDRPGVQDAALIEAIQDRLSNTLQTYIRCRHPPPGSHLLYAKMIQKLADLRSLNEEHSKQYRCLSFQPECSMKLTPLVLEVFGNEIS
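Reagent solutions, kept cold and dark, are dispensed first; compounds are then pinned in at 23 nl, plates briefly spun, and incubated 2 h at ambient temperature. Inhibition of VDR–SRC2-3 peptide binding is read by fluorescence polarization.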
Hits are given with their value; 0 = inactive; ? = inconclusive; - = no result given; ! = not confirmed by another sample; [ ] = dose if it differs, or a comment. Unless noted, calls come from the whole dose curve; as a rule, active = well fitted curve in the direction sought with a large enough effect; inconclusive = small, poorly fitted or top-dose-only effect, or another doubt; inactive = no such curve, though single readings can be large; an effect the other way counts as inactive or inconclusive.

SMILES | PLK1 PBD block | Mm-Cpn inhibitor | G9a block | Sfp PPTase inh | CCT modulator | VDR inh
O=C(COC(=O)CCc1nc2ccccc2c(=O)[nH]1)Nc1ccc(Cl)cn1 | 15µM | 0 | ? | 0 | 0 | ?
COc1ccc(C(=O)/C(C#N)=N/Nc2cccc([N+](=O)[O-])c2)cc1 | ? | 0 | ? | 0 | 0 | 0
CC(C)(C)n1cnc2cc(NCc3ccccc3Cl)ccc21 | - | - | 15.8µM | - | - | 0
COc1ccccc1-c1cc(C(F)(F)F)nc(S(=O)(=O)CCCC(=O)Nc2ccccc2F)n1 | - | - | 0 | - | - | ?
CC(Cl)C(=O)NNC(=O)CNS(=O)(=O)c1ccccc1 (stereo not drawn) | 27µM | 0 | 0 | 0 | 0 | 0
CCOc1ccc(CCNC(=O)c2cc(Nc3ccc(C)cc3C)nc3ccccc23)cc1OCC | - | - | 0 | - | - | 0
COc1ccc(S(=O)(=O)N2CCOCC2)cc1NC(=O)c1cccc(-n2cccc2)c1 | 0 | 0 | 28.2µM | - | 0 | 0
Oc1ccc(-c2nc3ccccc3nc2-c2ccccc2)cc1 | 0 | 0 | 0 | 0 | 0 | 0
COc1ccc(C(=O)NC(=S)N2CCOCC2)cc1Br | 0 | 0 | 20µM | 0 | 0 | 0
CCC(C)NC(=O)CSc1nc2cc3c(cc2c(=O)n1CCCC(=O)NCc1ccc2c(c1)OCO2)OCO3 (stereo not drawn) | - | - | 0 | - | - | 0
Cc1c(NC(=S)/C=C2\N(C)c3ccccc3C2(C)C)c(=O)n(-c2ccccc2)n1C | ? | 0 | 32µM | 50µM | 0 | 0
O=C(C(Cl)c1ccccc1)N1CCOCC1 (stereo not drawn) | 0 | 0 | 22µM | 0 | 0 | 0
COc1ccc2ccccc2c1/C=N/Nc1cccc(C(=O)O)c1 | ? | 0 | 45µM | 0 | 0 | 0
COc1ccc2c(c1)O[C@@H](c1cccc(C(F)(F)F)c1)[C@H](OC(=O)NS(=O)(=O)c1ccc(F)cc1)C2=O | - | - | - | 0 | - | 0
COc1ccc(C(=O)NCCN2CCN(C(=O)c3ccc(OC)c(OC)c3)CC2)cc1OC | 0 | 0 | 0 | 0 | 0 | 0
CC(C)n1c2ccccc2c2cc([N+](=O)[O-])ccc21 | 0 | 0 | 0 | 0 | 0 | 0
CC(=O)n1c2ccccc2c2ccccc21 | 0 | 0 | 0 | 0 | 0 | 0
CCN(CC)S(=O)(=O)c1ccc(OC)c(NC(=O)c2ccc(N3CCCC3=O)cc2)c1 | 0 | 0 | 0 | - | 0 | 0
COc1ccc2[nH]c(C)c(CCN3C(=O)OC(C)(C)C3(C)O)c2c1 (stereo not drawn) | 0 | 0 | 0 | 0 | 0 | 0
O=S(=O)(NC1=NCCCCC1)c1ccc2sc(NS(=O)(=O)c3ccc4ccccc4c3)nc2c1 | 11µM | 0 | - | 0 | 0 | ?
O=C(c1ccc(Cl)c(Cl)c1)N1CCC(=O)N(C(COCc2cccc(C(F)(F)F)c2)Cc2ccccc2)CC1 (stereo not drawn) | 0 | 0 | 50.1µM | 0 | 0 | ?
O=c1[nH]ncn1-c1ccccc1C(F)(F)F | 0 | 0 | 0 | 0 | 0 | 0
Cc1ccc(Nc2nnc(-c3ccc4c(c3)OCO4)o2)c(C)c1 | 21µM | 0 | 25µM | 50µM | 0 | ?
Cc1cc2oc(=O)cc(CSc3nc(N)cc(N)n3)c2cc1C(C)C | 0 | 0 | 0 | 0 | 0 | 0
Cc1nc(-c2ccc(C)c(S(=O)(=O)N3CCC(C(=O)NCc4ccc(Cl)cc4)CC3)c2)no1 | - | - | 0 | - | - | 0
SMILES | PLK1 PBD block | Mm-Cpn inhibitor | G9a block | Sfp PPTase inh | CCT modulator | VDR inh
Cc1cc(C)c2nc(SCC(=O)N3CC(=O)Nc4ccccc43)c(C#N)cc2c1 | 0 | 0 | 10µM | 0 | 0 | 0
Cc1ccc(C)c(-c2cc(C(=O)NC3CC3)c3ccccc3n2)c1 | 0 | 0 | 44.7µM | 0 | 0 | 0
Cc1ccccc1NC(=O)c1sc2nc3c(c(-c4ccco4)c2c1N)CCC3 | ? | 0 | 40µM | ? | 0 | 0
COc1ccccc1CNC(=O)C/C(C)=N/NC(=O)Cc1ccccc1 | 0 | 0 | 0 | 0 | 0 | 0
Cc1ccc(C)c(N2CCN(S(=O)(=O)c3ccc4oc(=O)c5ncn(C)c5c4c3)CC2)c1 | - | - | 0 | - | - | 0
CON(C)C(=O)CCC1CCCN1C(=O)OC(C)(C)C (stereo not drawn) | 0 | 0 | - | - | 0 | 0
CCCCCCCCCC[N+](C)(C)CC/C=C1/c2ccccc2Sc2ccc(Cl)cc21 | 0 | 0 | ? | 32µM | 0 | 0
CCN(CC)S(=O)(=O)c1ccc(N2CCCCC2)c(NC(=O)c2ccncc2)c1 | 0 | 0 | 0 | 0 | 0 | 0
O=c1n(Cc2ccccc2)c(O)c2n1Cc1ccccc1N=C2c1ccccc1 | 0 | - | - | - | -40 | -
c1ccc(-c2cn(-c3ccccc3)c3ncnc(NCCCN4CCOCC4)c23)cc1 | 0 | 0 | ? | 0 | 0 | 0
COc1cccc(-c2ccc3ncnc(NCCc4c[nH]c5ccc(OC)cc45)c3c2)c1 | - | - | 0[0.501 µM] | 0 | - | 0
Cc1cc(S(=O)(=O)C(CNC(=O)COc2ccc(Cl)cc2)c2cccs2)ccc1F (stereo not drawn) | - | - | 0 | - | - | 0
NC(=O)C1CCN(c2ncnc3c2c(-c2ccccc2)cn3-c2ccccc2)CC1 | 0 | 0 | 50µM | 0 | 0 | 0
Cc1cnc(NC(=O)Cc2ccc(Br)cc2)s1 | 0 | 0 | 0 | 0 | 0 | 0
COC(=O)c1ccc(CSc2cc(C)c3cc(C)cc(C)c3n2)o1 | 0 | 0 | 0 | 14.1µM | 0 | 0
COc1ccc(CN2CCc3c(c(=O)n4ncc(C(=O)N5CCN(c6ccccc6F)CC5)c4n3C)C2)cc1 | - | - | 0 | - | - | 0
COc1ccc(-c2nn(-c3ccccc3)cc2C(=O)Nc2ccc(C(=O)O)cc2)cc1OC | 0 | 0 | 0 | 0 | 0 | 0
C=CCOc1ccc(C=CC(=O)c2c(O)c(OC)c(OC)c(OC)c2OC)cc1 | 0 | - | - | - | 0 | 45µM
COc1ccc(CCN2CC(C(=O)NCCc3ccc(F)cc3)CCC2=O)cc1 (stereo not drawn) | 0 | 0 | 0 | 0 | 0 | 0
CN1CCN(c2nc3cc(C(F)(F)F)ccc3n3cccc23)CC1 | 0 | - | 24µM | ? | 0 | 0
CCn1cc(/C=C(\NC(=O)c2ccc(OC)c(OC)c2)C(=O)NCCCN2CCOCC2)c2ccccc21 | 0 | 0 | - | 0 | -81 | 0
CN[C@@H]1[C@H](O[C@H]2[C@H](O[C@H]3[C@H](O)[C@@H](O)[C@H](N=C(N)N)[C@@H](O)[C@@H]3N=C(N)N)O[C@@H](C)[C@]2(O)C=O)O[C@@H](CO)[C@H](O)[C@H]1O | - | - | 18µM | 0 | - | ?
COc1cccc(C(=O)Nc2c3c(nn2-c2ccc(C)cc2C)CS(=O)(=O)C3)c1OC | - | - | 0 | - | - | 0
COc1cc(C(C)=O)ccc1Oc1cc(NN2CCCCC2)c([N+](=O)[O-])cc1[N+](=O)[O-] | 0 | 0 | 28µM | 0 | 0 | 0
O=C(NNS(=O)(=O)c1ccc([N+](=O)[O-])cc1)c1ccncc1 | ? | 0 | 39.8µM | ? | 0 | 0
O=C1/C(=C\c2ccc(O)c(O)c2)N=C2CCCCCN12 | 0 | 0 | 28.2µM | 56.2µM | 0 | 0
CCOC(=O)C1(Cc2cccc(Cl)c2)CCCN(C(=O)c2cn[nH]c2)C1 (stereo not drawn) | 0 | 0 | - | 0 | 0 | 0
COc1ccc(NC(=O)CCCn2cnc3ccccc3c2=O)cc1 | ? | 0 | 28µM | 50µM | 0 | 0

Screening results: PubChem BioAssay, National Center for Advancing Translational Sciences (NCATS)
